Screening data from PubChem BioAssay.
Sm TGR inh = inhibitors of Schistosoma mansoni thioredoxin glutathione reductase. purified TGR, DTNB reduction, TNB absorbance 405 nm. 360,000 compounds, 3% hits. Potency, µM (series often up to 114 µM), for inactives: at the top dose activity change, negative = inhibition, most hits filed as inhibitors; note: % is set by controls: 0 for no effect and ±100 for the full control effect; nearly all actives have a fitted effect of over 60% in size
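TGR 20 nM + NADPH 100 uM (dispensed conc.), cpd preinc 15 min RT; start with NADPH (500 uM addition) then DTNB (15 mM addition). Kinetic TNB absorbance, 405 nm filter. Four-parameter Hill fit across titration.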
SARS PLpro yeast = inhibitors of SARS-CoV papain-like protease in yeast. S. cerevisiae expressing SARS-CoV PLpro, growth rescue. Potency, µM (doses to about 32.9 µM), inactives show at the highest dose activity, positive = growth rescue, most hits filed as activators. 330,000 compounds, 0.19% hits; calls by dose curve; note: 0% is about no effect; nearly all actives have a fitted effect of over 55% in size
Pf growth 48h = inhibits P. falciparum growth in the first generation, 48 h; 310,000 compounds, 5.9% hits; Potency, µM (series often up to 28.7 µM), for inactives: at the top dose activity change, negative = inhibition, most hits filed as inhibitors; P. falciparum luciferase growth in erythrocytes, 48 h; note: % is set by controls: 0 for no effect and ±100 for the full control effect
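Luciferase-expressing parasites in RBCs, 2% Hct / 0.1% parasitemia final; RPMI 1640 + 0.5% Albumax; 37 C, 5% CO2, one generation; luminescence read-out, lower signal = inhibition.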
Pf growth 96h = P. falciparum growth inhibition at 96 hours | P. falciparum luciferase reporter growth, 96 h | Potency, µM (highest dose often 28.7 µM), for inactives: top-dose activity change, negative = inhibition, actives largely listed as inhibitors | 320,000 compounds, 6.9% hits | AID 504834; note: % is set by controls: 0 for no effect and ±100 for the full control effect
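Compounds incubated with erythrocytes infected by luciferase-expressing P. falciparum (2% hematocrit, 0.05% parasitemia final) for 96 hours, 37 C in 5% CO2. Growth inhibition scored as decreased luciferase luminescence.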
Starred values were filed as active, the others as inactive; ? = inconclusive; · = no result given; [ ] = another dose, or the depositor's remark. This is a sample that favours compounds with a hit; in the whole collection about 12% have one here. Unless noted, calls come from the whole dose curve; as a rule, active = well fitted curve in the direction sought with a large enough effect; inconclusive = small, poorly fitted or top-dose-only effect, or another doubt; inactive = no such curve, though single readings can be large; an effect the other way counts as inactive or inconclusive. Potency is the fitted concentration of half-maximal effect.

SMILES	Sm TGR inh	SARS PLpro yeast	Pf growth 48h	Pf growth 96h
Cc1cc(C)n(-c2ccc(NC(=O)C3CCCCN3C(=O)c3cc(C)oc3C)cc2)n1 (stereo unspecified)	?	-1.3%	-26.8%	?
O=C(CSc1ccccc1)NCCc1ccc(F)cc1	4.7%	5.2%	8.2%	3.29µM*
Cc1ccc(C)c(C(=O)COC(=O)CN2C(=O)C3C4CCC(C4)C3C2=O)c1 (stereo unspecified)	13.9%	0.5%	-11.0%	?
CC(=O)c1c(C)[nH]c(C2=NNC(=NCc3ccccc3)SC2)c1C	11.2µM*	-2.4%	?	-36.6%
CC(=O)c1ccc(N2CCN(C(=O)CCCn3c(=S)[nH]c4cc5c(cc4c3=O)OCO5)CC2)cc1	-0.5%	-7.2%	11.7µM*	22.5%
CCCCn1c(N)c(N(CCOC)C(=O)c2cc(-c3ccccc3Cl)nc3ccccc23)c(=O)[nH]c1=O	-7.1%	0.6%	?	?
CCOC(=O)C1=C(C)NC(C)=C(C(=O)OCC)C1c1sccc1C	-25.9%	2.6%	5.22µM*	49.1%
Cc1nn(-c2cccc(Cl)c2)c2nc(-c3ccncc3)cc(C(=O)N3CCOCC3)c12	1.1%	-6.0%	?	6.57µM*
Cc1cc(C)c2[nH]c(=O)c(CN(Cc3ccco3)C(=O)C3CCCO3)cc2c1 (stereo unspecified)	25.1µM*	5.2%	0.6%	-8.2%
COC(=O)CSc1ncnc2c1sc1nc(-c3ccco3)c3c(c12)CC(C)(C)OC3	3.98µM*	-1.4%	28.7%	21.6%
O=C(Nc1ccc2oc(-c3cccnc3)nc2c1)c1ccc(-c2cccc(Cl)c2)o1	35.5µM*	·	·	·
C=CCn1c(CCNC(=O)c2ccccc2F)nnc1SCC(=O)Nc1nc2ccccc2s1	-0.5%	8.0%	·	11.7µM*
O=C(O)c1ccc(C(=O)C(=O)c2ccccc2)cc1	-14.1%	3.6%	?	-8.3%
CC(C)c1nnc(NC(=O)c2nc(S(=O)(=O)Cc3ccc(F)cc3)ncc2Cl)s1	25.1µM*	0.4%	-13.7%	34.2%
CS(=O)(=O)c1nc(S(=O)(=O)c2ccc(Cl)cc2)c(N2CCC(C(N)=O)CC2)s1	11.2µM*	-1.2%	?	?
C=CCNC1=C2C[C@@H](C)C[C@H](OC)[C@H](O)[C@@H](C)/C=C(\C)[C@H](OC(N)=O)[C@@H](OC)/C=C\C=C(/C)C(=O)NC(=CC1=O)C2=O	·	·	0.601µM*	10.7µM*
CCN(CC)CCn1c(=N)n(CCOc2ccccc2)c2ccccc21	0.3%	2.3%	·	8.28µM*
COCCCNC(=O)NC(CCC(C)C)c1c(-n2cccc2)sc2c1CCN(C)C2 (stereo unspecified)	-24.3%	·	·	·
CCCCc1cc(=O)oc2cc(OCC(=O)N3C[C@H]4C[C@@H](C3)c3cccc(=O)n3C4)ccc12	6.7%	-16.0%	11.0%	8.28µM*
Cc1ccc(N2CCN(C3=NC(=O)/C(=C\c4cn[nH]c4-c4ccccc4)S3)CC2)cc1	-11.0%	8.0%	5.86µM*	?
CC(=O)Oc1ccc(C(=O)N2c3ccccc3NC(=O)C2C)cc1 (stereo unspecified)	7.2%	-2.1%	-8.1%	-15.8%
CSc1cccc(NC(=O)c2nnn(Cc3ccccc3)c2N)c1	3.0%	-2.6%	9.28µM*	16.6%
CC1=C(C(=O)OC(C)C)C(c2cccs2)C(C(=O)OC(C)C)=C(C)N1	3.3%	16.7%	13.1µM*	?
COc1ccc(C(=O)OC(C)C(=O)NC2CCCc3ccccc32)cc1OC (stereo unspecified)	1.0%	2.5%	?	-30.5%
CCOC(=O)C1=C(C)NC(C)=C(C(=O)OCC)C1c1cccs1	2.0%	-6.8%	9.28µM*	9.28µM*
SMILES	Sm TGR inh	SARS PLpro yeast	Pf growth 48h	Pf growth 96h
CCc1ccc(-c2cn(-c3nc(C)cc(C)n3)c(=N)o2)cc1	0.1%	-7.8%	?	10.4µM*
O=c1cc(CN2CCC(Cc3ccccc3)CC2)nc2sccn12	6.3%	-0.5%	0.7%	?
O=C1NC(=O)/C(=C/c2ccco2)N1	-21.2%	-22.7%	28.5%	41.0%
N#CCCn1cc(C(=O)Nc2ccc(F)cc2)c(-c2ccccc2)n1	-8.1%	-3.9%	4.4%	148.2%
Cc1nc(-c2ccc(NC(=O)C(C)(C)C)cc2)c(-c2ccccc2)o1	0.2%	-1.0%	·	4.15µM*
CCCCc1cc(=O)oc2cc(OCC(=O)NCCN3CCOCC3)ccc12	0.7%	2.7%	-9.0%	-13.4%
N=c1c(C(=O)NCC2CCCO2)cc2c(=O)n3ccccc3nc2n1Cc1ccc(F)cc1 (stereo unspecified)	-13.7%	-6.5%	?	?
O=C(Nc1cccc(-c2nnc(-c3ccccc3)o2)c1)C1CC1	·	0.9%	?	33.8%[1.15 µM]
COc1cc(/C=N/NC(=S)Nc2cccc(S(=O)(=O)N(C)C)c2)cc(OC)c1O	-20.8%	10.9%	-29.7%	11.7µM*
Cc1ccc(NC(=O)C2C3C=CC(O3)C2C(=O)O)cc1C (stereo unspecified)	-30.9%	-6.2%	-11.4%	42.5%
CCCCN1CCCC1C(=O)Nc1c(C)cc(C)cc1C (stereo unspecified)	·	·	-24.8%	2.62µM*
C=CCn1c(O)c(N=NC(=O)OCC)c2ccccc21	-26.3%	-5.7%	22.4%	30.5%
Cc1ccc(C(=O)OC(C)C(=O)NC2CCCCC2C)cc1S(=O)(=O)N1CCCCC1 (stereo unspecified)	-9.8%	-2.3%	19.6%	?
Cc1nn(-c2ccc(C(=O)N3CCN(S(=O)(=O)c4ccccc4C(F)(F)F)CC3)cc2)c(C)c1Cl	2.7%	2.7%	13.1µM*	?
CCc1ccc(NC(=O)C(=O)N/N=C(\C)CC(=O)Nc2ccc(OC)cc2)cc1	44.7µM*	-1.3%	66.1%	1.9%
O=C(Nc1cccnc1)c1ccc(-c2ccc(Cl)cc2)o1	31.6µM*	-9.6%	19.9%	-11.7%
Cc1ccc(NS(=O)(=O)c2ccc3c(c2)NC(=O)CCS3)c(Br)c1	2.3%	-0.8%	6.57µM*	?
O=C(NCc1ccccc1Cl)c1cc2cccc3c2n1CCS3	-5.0%	·	·	·
N/C(=N\OC(=O)c1ccc(=O)n(Cc2ccccc2)c1)c1ccccn1	·	-1.8%	13.1µM*	?
C/C(=N\NC(=O)c1ccc(OC2OCCOC2Oc2ccc(C(=O)N/N=C(\C)c3ccncc3)cc2)cc1)c1ccncc1 (stereo unspecified)	-26.6%	-1.4%	1.65µM*	?
CCCCNC(=O)C1CCN(c2nc3ccc(C)cc3[nH]2)CC1	7.8%	·	·	·
Cc1noc(C)c1S(=O)(=O)Nc1ccc(C(=O)Nc2ccc(C(C)C)cc2)cc1	-0.8%	·	·	·
CCN(C(=O)C(=O)Nc1ccc2nc3n(c(=O)c2c1)CCCCC3)c1ccc(F)cc1	1.5%	·	·	·
Cc1cccc2cc(CN(Cc3ccco3)C(=O)c3ccncc3)c(=O)[nH]c12	31.6µM*	-1.5%	?	?
COc1cccc(/C=C2\SC(=S)N(CCC(=O)N3CCCCC3CCO)C2=O)c1 (stereo unspecified)	-5.9%	-10.3%	?	?
CCCCCn1ccc(=N)cc1	7.8%	2.1%	4.15µM*	1.47µM*
CCOC(=O)c1c(C)nc(C)c(C(=O)OCC)c1-c1ccc(Br)cc1	-7.4%	28.7%	-22.9%	13.1µM*
Cc1nn(-c2ccccc2)nc1C(=O)Oc1cc(C(F)(F)F)nn1-c1ccccc1	4.4%	6.3%	0.37µM*	-29.2%
COc1cc(-c2noc(C3CC(=O)N(c4cc(C)ccc4C)C3)n2)cc(OC)c1OC (stereo unspecified)	2.9%	·	·	·
COc1ccc(Cl)cc1NC(=O)C1CCN(S(=O)(=O)c2ccc(F)cc2)CC1	-1.3%	·	·	·
